# Source: ChEMBL document CHEMBL5308541, “MAIP: An Open-Source Tool to Enrich High-Throughput Screening Output and Identify Novel, Druglike Molecules with Antimalarial Activity” (ACS Med Chem Lett, 2023)
# Among all 150,000 compounds or so, about 540 (0.36%) showed an effect of 50% or more. Many of the other results were omitted from the sample, so strong results are more common in it than they were.
# System: Plasmodium falciparum
# Assay: Primary screen in NF54 nanoGlo assay, in single point, at 2uM, 72h; a lower Z score goes with more inhibition
# Assay type: functional, Erythrocyte
# Conditions: timepoint 72 hour
SMILES,% Inhibition [%],Z score
Cc1cccc2c(-c3ccc(N4CCN(C)CC4)nn3)c[nH]c12,-16,2.75
CNC(=O)CN1CCC(Nc2ncnc3ccc(C(C)C)cc23)CC1,2,-0.48
Fc1ccccc1-c1nnc2ccc(NCc3ccccc3OC3CCCC3)nn12,-5,0.8
COc1ccc2[nH]cc(C3=CCN(c4ccc5nnc(-c6ccccc6F)n5n4)CC3)c2c1,51,-8.85
CCCc1cccc(CNC2CCN(C3CCN(C)CC3)CC2)c1,76,-16.27
C[C@@H](CNC1CCN(C2CCN(C)CC2)CC1)c1cccc(Cl)c1,97,-17.23
Cc1cccc([C@@H](C)CNC2CCN(CCN3CCOCC3)CC2)c1,-4,0.67
FC(F)(F)Oc1cccc(CNC2CCN(C3CC3)CC2)c1,-13,2.24
CN1CCC(N2CCC(NCc3cccc4nsnc34)CC2)CC1,14,-2.08
Cn1cc(-c2cncc(C(=O)NC3CCN(c4cccc(F)c4)CC3)c2)cn1,50,-10.8
O=C(c1cccc(OCCc2ccccc2)c1)N1CC2COCCC2(C(=O)O)C1 (stereo not drawn),-3,0.52
Cc1cc(N2CC3COCCC3(C(=O)O)C2)nc2ccc(F)cc12 (stereo not drawn),76,-13.26
Cc1sc2nc(-c3ccccn3)nc(NCCc3nccn3C)c2c1-c1ccccc1,71,-14.01
CCN1CCN(CC2CN(C/C=C/c3ccc(OC)cc3)CC2CO)CC1 (stereo not drawn),-3,0.7
O=C1CN(C2CCN(CC3CCCCC3)CC2)[C@]2(CCOC2)CN1Cc1ccccc1,-8,1.39
Brc1ccc2[nH]c3c(c2c1)CCCC3NC1CCc2[nH]cnc2C1 (stereo not drawn),98,-19.51
CN(C)C1(CNc2nc(C(F)(F)F)nc3cc4c(cc23)OCO4)CCCCCC1,54,-8.21
CN(C)C1(CNc2nc(C(F)(F)F)nc3cc(F)ccc23)CCCCCC1,61,-9.21
CN(C)c1nc(N2CCC(N3CCN(CCO)CC3)CC2)ncc1F,-1,0.13
Cc1ccccc1CN1CCC(CNc2c3c(nc4ccccc24)CCC3)CC1,94,-16.23

SMILES,% Inhibition [%],Z score
C[C@@H](c1cccc(-c2nccc3ncccc23)c1)N1CCCC1,-7,1.08
Cc1ccc2nc(CCCNC3CCN(c4cc(C)nc(N)n4)CC3)oc2c1,40,-6.03
Cc1cc(N2CCC(NCCc3cnn(-c4ccccc4)c3)CC2)nc(N)n1,-2,0.43
Cc1cc(N2CCC(NCCCN3CCCc4ccccc43)CC2)nc(N)n1,53,-8.02
COc1ccc2[nH]c(CN3CCC[C@H](N4CCN(c5ccccc5)CC4)C3)c(C)c2c1,-4,0.66
C[C@@H](c1cccc(-c2nc3cc(C#N)ccc3[nH]2)c1)N(C)C,27,-4.6
Cc1csc(=O)n1Cc1nnc(C(C)C)o1,-8,1.5
Cc1cnccc1NCCNCc1nc2ccccc2[nH]1,-2,0.37
Cc1cnccc1NCCNCc1ccc(OC(C)C)c(Cl)c1,79,-17.03
CCN1CCN([C@H]2CCN(c3nccc4nccnc34)C2)CC1,2,-0.37
CCN1CCN([C@H]2CCN(c3ccnc4ccncc34)C2)CC1,96,-14.59
CCN(C)CC(O)CN1CCC(Oc2cccnc2N2CCCC2)C1 (stereo not drawn),-5,1.05
COc1ccc2nc(C)cc(NCc3cccc(NC(=O)c4ccco4)c3)c2c1,93,-18.52
CN(C)Cc1cccc(CCNCc2csc(-c3ccc(C(F)(F)F)cc3)n2)c1,51,-11.09
CN1CC(=O)N2C[C@@H](NC(=O)c3cccc(-c4ccc(N)nc4)c3)C[C@H]2C1=O,-16,2.42
Cc1ccc2nc(-c3cccc(NC(=O)c4ccc(OC(F)(F)F)c(Cl)c4)c3)[nH]c2n1,57,-12.27
Cc1n[nH]nc1C(=O)Nc1ccc2[nH]c(-c3cccc(F)c3)nc2c1,1,-0.2
N#Cc1ccc(N2C[C@H](COCC3CC3)C3(CCN(Cc4cccc(O)c4)CC3)C2)cc1C(F)(F)F,82,-14.34
CNC(=O)[C@@H]1CC2(CCN(CC3CCCCC3)CC2)CN1c1ccc(C#N)c(C(F)(F)F)c1,-15,2.59
